The nature of assay [1]: inhibitors of TNFa-induced NFkB p65 translocation, primary screen, imaging, HUVEC, MLSMR starter and 10KST1 sets (AID 438).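 Further: compound added about 3h40 before a 20 min TNFalpha stimulation.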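 On inhibition: signal is the nuclear over cytoplasmic p65 intensity ratio per well.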 To be noted: HUVEC TNFa-induced p65 nuclear translocation; cell count: measured here: nuclei count (cytotoxicity indicator), at 2.08 µM; inhibition: at 2 µM, stronger effect = higher value, 0% TNFa-plus-vehicle, 100% no-TNFa wells.
A short description of assay [2]: inhibitors of mutant huntingtin aggregation, primary screen, imaging, exon1htt(103Q)mCFP cells, high-content imaging (AID 483;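 active means visual image review flags a hit and inhibition of aggregation exceeds 20%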;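 further: compound exposure lasted 3 days before fixation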;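 on nuclei count: percent of the per-plate median nuclei count of sample wells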). To be noted: exon1htt(103Q)mCFP cell line, aggregate imaging, at 2 µM; inhibition of aggregation: stronger effect = higher value; nuclei count: measured here: cell count, toxicity.
The nature of assay [3]: inhibitors of E-selectin induction by TNFa, primary screen, imaging, HUVEC, immunofluorescence, MLSMR starter and 10KST1 sets (AID 487;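 active means visually confirmed hit in the image check and inhibition above 20%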;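 on inhibition: signal is fraction of cell area covered by stained E-selectin grains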;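 on nuclei count: 100% = median nuclei count of all wells on the same plate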). The following applies: HUVEC TNFalpha-induced E-selectin immunofluorescence imaging, at 2 µM; inhibition: stronger effect = higher value; nuclei count: measured here: cell number, toxicity.
In assay [4] the target is Voltage-gated potassium channel subunit beta-2 (Rattus norvegicus) (UniProt P62483). Put plainly: KvBeta enzyme negative modulators, primary screen, biochemical, NADPH fluorescence (AID 622;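 active means fluorescence slope higher than the sample average by over 3 SD, cut at about -0.22 in these data, passing the limit was not always enough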;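 further: slope of raw intensity against log time taken from 70 to 1610 s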). To be noted: recombinant KvBeta, 4-cyanobenzaldehyde reduction, at 10 µM, stronger effect = higher value.
Voltage-gated potassium channel subunit beta-2 (Rattus norvegicus), sequence (P62483 whole entry, looked up): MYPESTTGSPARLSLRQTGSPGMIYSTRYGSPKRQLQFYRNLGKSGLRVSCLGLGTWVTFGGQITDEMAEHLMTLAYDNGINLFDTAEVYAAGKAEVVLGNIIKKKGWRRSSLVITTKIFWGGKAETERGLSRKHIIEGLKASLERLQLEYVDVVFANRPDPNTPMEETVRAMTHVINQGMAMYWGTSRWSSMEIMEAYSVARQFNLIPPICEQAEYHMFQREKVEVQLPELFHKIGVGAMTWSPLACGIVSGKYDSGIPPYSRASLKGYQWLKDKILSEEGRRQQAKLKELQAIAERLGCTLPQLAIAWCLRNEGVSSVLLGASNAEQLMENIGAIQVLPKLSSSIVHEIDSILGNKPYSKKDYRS
Assay [5] has the same target. Put plainly: KvBeta positive modulators, primary screen, biochemical, NADPH fluorescence (AID 623;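 active means NADPH fluorescence slope more negative than the mean of all samples by about 3 SD, 99.7% confidence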;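 further: fluorescence intensity change per second fitted from 20 to 320 s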). To be noted: Recombinant KvBeta, NADPH fluorescence decrease slope, 10 min; at 10 µM; stronger effect = lower value.
The target in assay [6] is Alpha-2C adrenergic receptor (Homo sapiens) (UniProt P18825). Put plainly: modulators of alpha2C/GIRK thallium flux, primary screen, cell-based, HEK293 alpha2C/GIRK1/2 (AID 624;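 active means fluorescence slope after compound addition differing from the mean of all screened samples at 99.7% confidence, in either direction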;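 further: slope of fluorescence ratio to pre-addition baseline per second over 15 to 24 s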). The following applies: thallium flux BTC fluorescence, at 10 µM, actives lie on both sides.
Alpha-2C adrenergic receptor (Homo sapiens), sequence (P18825 whole entry, looked up): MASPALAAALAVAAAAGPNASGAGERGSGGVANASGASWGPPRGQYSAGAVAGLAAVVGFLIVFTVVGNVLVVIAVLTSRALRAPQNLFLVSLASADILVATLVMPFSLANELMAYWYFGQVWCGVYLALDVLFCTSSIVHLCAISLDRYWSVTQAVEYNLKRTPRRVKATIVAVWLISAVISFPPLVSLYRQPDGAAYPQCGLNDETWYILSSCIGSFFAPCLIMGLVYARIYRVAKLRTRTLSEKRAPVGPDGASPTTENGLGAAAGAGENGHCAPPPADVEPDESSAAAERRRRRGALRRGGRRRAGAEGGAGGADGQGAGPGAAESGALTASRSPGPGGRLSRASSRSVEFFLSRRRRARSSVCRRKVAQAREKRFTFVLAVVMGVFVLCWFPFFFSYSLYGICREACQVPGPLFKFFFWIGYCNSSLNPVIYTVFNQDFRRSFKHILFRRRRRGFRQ
Assay [7] can be described thus: inhibitors of Sendai virus-induced IRF3 signaling, primary screen, TLR/RLR signaling modifier project, cell-based, Sendai virus stimulus, luciferase, 10K MLSCN set (AID 602276;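 active means inhibition at or above 50% at 10 µM; inactive means inhibition below 50%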;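 further: firefly luciferase from ISG56 promoter only with Renilla not read in this screen; 0% = Sendai virus plus DMSO and 100% = medium plus DMSO without virus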). The following applies: HEK293 RL24 IRF3 luciferase reporter, at 10 µM, stronger effect = higher value. For orientation: In a reporter assay the amount or activity of a reporter protein is the signal.
Assay [8] can be described thus: inhibitors of poly I:C-induced TLR3 signaling, primary screen, cell-based, poly I:C stimulus, luciferase, 10K MLSCN set (AID 602277;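 active means inhibition of the reporter signal at or above 50%; inactive means inhibition below 50%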). To be noted: HEK293-TLR3 RL24 IRF3 luciferase reporter, at 10 µM, stronger effect = higher value.

The source made the active and inactive calls.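 How the source made its calls, unless noted: active means inhibition above 20% together with a positive visual image hit; inconclusive means visual image hit but inhibition not above 20%; inactive means no visual image hit.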

In general, inhibition refers to the change of the read-out against control, counted positive when it falls. Turning to `O=C(c1cnn2c(C(F)F)cc(C3CC3)nc12)N1CCOCC1`, the cell count in assay [1] is 666. For the same compound, the inhibition in assay [1] is -0.3% (inactive); in assay [3] it was -13.3% (inactive); in assay [7], 6.43% (inactive); in assay [8], 18.5% (inactive). In addition, the inhibition of aggregation in assay [2] is 3.1% (inactive). Moreover, the nuclei count amounted to 96.7% in assay [2] and 94.3% in assay [3]. Further, the fluorescence slope in assay [4] is -0.376 (inactive). For the same compound, the NADPH fluorescence slope in assay [5] was 2.5e-06 (inactive). Further, the slope in assay [6] is 0.00295 (inactive).
On to `CC(C)Oc1cc2oc(=O)c3c(c2cc1Cl)CCC3`, for which, in assay [1], the cell count was determined as 385. In addition, the inhibition in assay [1] was 0.8% (inactive); in assay [3], -10.2% (inactive); in assay [7] it was -1.44% (inactive); in assay [8], -17.4% (inactive). For the same compound, the inhibition of aggregation in assay [2] is -21.6% (inactive). The nuclei count was determined as 56.6% in assay [2] and 96.1% in assay [3]. Further, the fluorescence slope in assay [4] was -0.445 (inactive). In addition, in assay [5], the NADPH fluorescence slope is 2.2e-05 (inactive). For the same compound, in assay [6], the slope was 0.00687 (inactive).
Take `COc1ccc(C2c3c(oc4ccccc4c3=O)C(=O)N2c2ccc(C)cn2)cc1OC` (stereo not drawn): the cell count in assay [1] turned out to be 865. In addition, the inhibition in assay [1] is 0% (inactive); in assay [3], -34.6% (inactive); in assay [7], -0.686% (inactive); in assay [8], -4.49% (inactive). In assay [2], the inhibition of aggregation is -13.4% (inactive). Also, the nuclei count turned out to be 75% in assay [2] and 103% in assay [3]. Moreover, the fluorescence slope in assay [4] is -0.605 (inactive). The NADPH fluorescence slope in assay [5] is 6.8e-06 (inactive). The slope in assay [6] is 0.00601 (inactive).
In the case of `CCOC(=O)COc1ccc(C2NC(C(=O)O)CS2)cc1` (stereo not drawn), the cell count in assay [1] was 367. For the same compound, the inhibition was -9.6% (inactive) in assay [1], -4.8% (inactive) in assay [3], 12.5% (inactive) in assay [7] and 13% (inactive) in assay [8]. In assay [2], the inhibition of aggregation was 9.8% (inactive). Also, the nuclei count turned out to be 55.1% in assay [2] and 97.6% in assay [3]. Also, the fluorescence slope in assay [4] was -0.381 (inactive). The NADPH fluorescence slope in assay [5] is -1.3e-05 (inactive). In addition, the slope in assay [6] was 0.00376 (inactive).
In the case of `CS(=O)(=O)N1CCc2cc(S(=O)(=O)Nc3ccc4oc5c(c4c3)CCCC5)ccc21`, in assay [1], the cell count was 484. The inhibition was 7.3% (inactive) in assay [1], -40% (inactive) in assay [3], 11.9% (inactive) in assay [7] and 3.23% (inactive) in assay [8]. Besides, the inhibition of aggregation in assay [2] was -8.4% (inactive). Besides, the figures for the nuclei count in assay [2] and in assay [3] were 104% and 121%, respectively. Also, in assay [4], the fluorescence slope is -0.531 (inactive). In addition, the NADPH fluorescence slope in assay [5] is 1.3e-05 (inactive). The slope in assay [6] was 0.00786 (inactive).
For `Cc1ccc(-c2cc(C(F)F)nc(NCC3CCCO3)n2)cc1` (stereo not drawn), the cell count in assay [1] amounted to 647. Also, the inhibition in assay [1] was 1.4% (inactive); in assay [3], -135% (inactive); in assay [7], -25.4% (inactive); in assay [8], -60.9% (inactive). The inhibition of aggregation in assay [2] is 15.9% (inactive). For the same compound, the nuclei count in assay [2] was determined as 87.5%; in assay [3], 128%. The fluorescence slope in assay [4] is -0.524 (inactive). Also, in assay [5], the NADPH fluorescence slope is 1.3e-05 (inactive). In addition, the slope in assay [6] was 0.00547 (inactive).
Turning to `COc1ccccc1CC1(C)NC(=O)N(CC(=O)Nc2cc(C)on2)C1=O` (stereo not drawn), the cell count in assay [1] came out at 471. Besides, the inhibition was -14.8% (inactive) in assay [1], -28.8% (inactive) in assay [3], 9.53% (inactive) in assay [7] and 16.4% (inactive) in assay [8]. The inhibition of aggregation in assay [2] is 14.1% (inactive). For the same compound, the results for the nuclei count in assay [2] and in assay [3] were 88.8% and 158%, respectively. Also, the fluorescence slope in assay [4] was -0.598 (inactive). In assay [5], the NADPH fluorescence slope was -2.5e-05 (inactive). Moreover, in assay [6], the slope is 0.006 (inactive).
`O=C(Cn1cc2c(n1)CCCCC2)N1CCc2ccccc2C1`: in assay [1], the cell count amounted to 670. Besides, the inhibition in assay [1] was 12% (inactive); in assay [3] it was 27.7% (inactive); in assay [7], -16% (inactive); in assay [8] it was -17.6% (inactive). Also, in assay [2], the inhibition of aggregation is 15.4% (inactive). The values for the nuclei count in assay [2] and in assay [3] were 88.6% and 85.1%, respectively. For the same compound, the fluorescence slope in assay [4] is -0.631 (inactive). The NADPH fluorescence slope in assay [5] is 1.4e-05 (inactive). In assay [6], the slope was 0.0057 (inactive).

These data come from PubChem BioAssay.
